In PubChem BioAssay (NCI):
Compounds without any hit were thinned out: in the full panel of roughly 83,000, 20% have a hit.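 In brief: 96-well plates, 48 h treatment, single concentration, percent growth endpoint.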 Calls of active or inactive are those of the source. How the source made its calls: active means growth percent below 10; inactive means the rest.

What was measured:
Experiment in all cases: NCI-60 one-dose screen, 48 h (100 = growth as untreated, 0 = no growth, -100 = all killed)
Conditions in all cases: 10 µM unless noted
K-562 leukemia = system: K-562 leukemia
MALME-3M melanoma = system: MALME-3M melanoma
MDA-MB-231 breast = system: MDA-MB-231 breast
RXF 393 renal = system: RXF 393 renal
SF-268 CNS = system: SF-268 CNS
SF-295 CNS = system: SF-295 CNS
SF-539 CNS = system: SF-539 CNS
UACC-257 melanoma = system: UACC-257 melanoma
M14 melanoma = system: M14 melanoma
HCT-15 colon = system: HCT-15 colon

Measured: growth

COc1cc(OC)c2sc(-c3ccc(-n4cncc4-c4ccc(N)cc4)cc3)nc2c1
inactive: K-562 leukemia 59.9% | MALME-3M melanoma 84.4% | MDA-MB-231 breast 87.3% | RXF 393 renal 81.5% | SF-268 CNS 74.5% | SF-295 CNS 48.1% | SF-539 CNS 84.6% | UACC-257 melanoma 69.8% | M14 melanoma 76.4% | HCT-15 colon 69.7%

COc1ccc2c(c1)[nH]c(=O)c1c3cc(OC)c(OC)cc3cn21
inactive: MALME-3M melanoma 56.7% | MDA-MB-231 breast 26.4% | SF-295 CNS 13.6% | SF-539 CNS 10.7% | UACC-257 melanoma 82.6% | M14 melanoma 23.6%
active: K-562 leukemia 0.148% | RXF 393 renal 0.926% | SF-268 CNS 9.67% | HCT-15 colon -6.44%

CCCCCCCCSc1ncnc2c1ncn2CO
inactive: K-562 leukemia 73.7% | MALME-3M melanoma 118% | MDA-MB-231 breast 98.2% | RXF 393 renal 55.2% | SF-268 CNS 97.6% | SF-295 CNS 67.7% | SF-539 CNS 86.3% | UACC-257 melanoma 81.6% | M14 melanoma 97.7% | HCT-15 colon 97.1%

NC(=Nc1ccccc1)SCCCCSC(N)=Nc1ccccc1
inactive: K-562 leukemia 44.5% | MALME-3M melanoma 102% | MDA-MB-231 breast 67.5% | RXF 393 renal 73.6% | SF-268 CNS 90% | SF-295 CNS 77.5% | SF-539 CNS 114% | UACC-257 melanoma 101% | M14 melanoma 84.6% | HCT-15 colon 83.1%

COc1ccc(OC)c2c1[nH]c(=O)c1c3ccccc3cn21
inactive: K-562 leukemia 11.2%
active: MALME-3M melanoma -89.4% | MDA-MB-231 breast -89.2% | RXF 393 renal -79.9% | SF-268 CNS -64.9% | SF-295 CNS -76.7% | SF-539 CNS -98.5% | UACC-257 melanoma -75.5% | M14 melanoma -54.3% | HCT-15 colon -46.5%

CC(C)c1ccc(C(=O)Nc2sc3c(CN(C)C)c(O)ccc3c2C(N)=O)cc1
inactive: MALME-3M melanoma 63.9% | MDA-MB-231 breast 38.5% | RXF 393 renal 12.2% | SF-268 CNS 69.3% | SF-295 CNS 61.9% | SF-539 CNS 40.8% | M14 melanoma 18.5%
active: K-562 leukemia -41.3% | UACC-257 melanoma 9.32% | HCT-15 colon -48.7%

O=C(Nc1ccc(Oc2ccc(NC(=O)Nc3ccc([N+](=O)[O-])cc3)cc2)cc1)Nc1ccc([N+](=O)[O-])cc1
inactive: MDA-MB-231 breast 35.1% | RXF 393 renal 28.7% | SF-268 CNS 19.7% | SF-295 CNS 22% | SF-539 CNS 24.9% | HCT-15 colon 10.3%
active: K-562 leukemia -4.47% | MALME-3M melanoma -3.45% | UACC-257 melanoma -20.9% | M14 melanoma 5.41%

CC(=O)Oc1c(C)c(OC(C)=O)c2c(c1C(C)=O)OC1CC(=O)C(C(C)=O)=C(O)C21C (stereo not given)
inactive: K-562 leukemia 73.3% | MALME-3M melanoma 96.9% | MDA-MB-231 breast 106% | RXF 393 renal 132% | SF-268 CNS 122% | SF-295 CNS 92% | SF-539 CNS 98.6% | UACC-257 melanoma 115% | M14 melanoma 96% | HCT-15 colon 94.8%

CC(C)(C)c1ccc(C(O)CCCN2CCC(C(O)(c3ccccc3)c3ccccc3)CC2)cc1 (stereo not given)
active: K-562 leukemia -39.9% | MALME-3M melanoma -78.5% | MDA-MB-231 breast -89.4% | RXF 393 renal -97.8% | SF-268 CNS -65.6% | SF-295 CNS -69.7% | SF-539 CNS -76.4% | UACC-257 melanoma -78.2% | M14 melanoma -91.3% | HCT-15 colon -73.7%

COc1ccc2c(c1)C(=O)c1c-2c(OCCCN(C)C)nc2cc(Br)ccc12
inactive: K-562 leukemia 53.1% | MALME-3M melanoma 69.8% | MDA-MB-231 breast 49.9% | RXF 393 renal 43.7% | SF-268 CNS 69% | SF-295 CNS 93.9% | SF-539 CNS 67.6% | UACC-257 melanoma 108% | M14 melanoma 91.8%
active: HCT-15 colon -31.3%

c1ccc(N2CCN(c3nncc4ccccc34)CC2)nc1
inactive: K-562 leukemia 106% | MALME-3M melanoma 109% | MDA-MB-231 breast 108% | RXF 393 renal 108% | SF-268 CNS 103% | SF-295 CNS 107% | SF-539 CNS 113% | UACC-257 melanoma 99% | M14 melanoma 102% | HCT-15 colon 108%

CC(c1ccccn1)C(C)(O)C(C)c1ccccn1 (stereo not given)
inactive: K-562 leukemia 103% | MALME-3M melanoma 121% | MDA-MB-231 breast 92.8% | RXF 393 renal 115% | SF-268 CNS 100% | SF-295 CNS 107% | SF-539 CNS 99.7% | UACC-257 melanoma 99.8% | M14 melanoma 90.6% | HCT-15 colon 97.4%

COc1cccc(-c2nnc(N)o2)c1
inactive: K-562 leukemia 98.1% | MALME-3M melanoma 106% | MDA-MB-231 breast 124% | RXF 393 renal 94.6% | SF-268 CNS 111% | SF-295 CNS 113% | SF-539 CNS 111% | UACC-257 melanoma 92.7% | M14 melanoma 91.1% | HCT-15 colon 106%

Cc1ccsc1/C=C/C1=NCCCN1C
inactive: K-562 leukemia 101% | MALME-3M melanoma 97% | MDA-MB-231 breast 99.3% | RXF 393 renal 113% | SF-268 CNS 111% | SF-295 CNS 95.6% | SF-539 CNS 119% | UACC-257 melanoma 110% | M14 melanoma 100% | HCT-15 colon 109%

C[n+]1c2ccccc2c(NC2CCNCC2)c2[nH]c3ccccc3c21
inactive: K-562 leukemia 12.7% | MDA-MB-231 breast 17.1% | SF-295 CNS 13.6% | SF-539 CNS 16.7% | UACC-257 melanoma 57.2% | M14 melanoma 60.1% | HCT-15 colon 87.5%
active: MALME-3M melanoma -15.7% | RXF 393 renal -13.7% | SF-268 CNS -31%

Oc1ccc(-c2nn(-c3ccccc3)cc2-c2nc3ccccc3s2)cc1
inactive: K-562 leukemia 78.6% | MALME-3M melanoma 98.8% | MDA-MB-231 breast 81.5% | RXF 393 renal 104% | SF-268 CNS 97.3% | SF-295 CNS 106% | SF-539 CNS 102% | UACC-257 melanoma 107% | M14 melanoma 101% | HCT-15 colon 81.6%

CCOC(=O)/C=C(/C)Sc1cc(O)c2ccccc2c1O
inactive: K-562 leukemia 17.6% | MDA-MB-231 breast 14.7% | RXF 393 renal 46.1% | SF-268 CNS 32.8% | SF-295 CNS 30.2%
active: MALME-3M melanoma -90% | SF-539 CNS 5.78% | UACC-257 melanoma 5.04% | M14 melanoma -94.6% | HCT-15 colon -12.6%

O=C1CC(C(F)(F)F)=NN1C(=O)c1nn(-c2ccc(Cl)cc2)cc1O
inactive: K-562 leukemia 96.7% | MALME-3M melanoma 146% | MDA-MB-231 breast 81.9% | RXF 393 renal 78.1% | SF-268 CNS 56.7% | SF-295 CNS 81.3% | SF-539 CNS 82.7% | UACC-257 melanoma 111% | M14 melanoma 88.4% | HCT-15 colon 69.9%

CN1COc2ccc3ccccc3c2C1
inactive: K-562 leukemia 99.7% | MALME-3M melanoma 111% | MDA-MB-231 breast 102% | RXF 393 renal 107% | SF-268 CNS 100% | SF-295 CNS 96.1% | SF-539 CNS 84.9% | UACC-257 melanoma 107% | M14 melanoma 86.4% | HCT-15 colon 106%

COc1ccc(-c2c(-c3cc(OC)c(OC)c(OC)c3)noc2N)cc1
active: SF-295 CNS 8.4%
inactive: K-562 leukemia 11.8% | MALME-3M melanoma 67.5% | MDA-MB-231 breast 17.1% | RXF 393 renal 26.5% | SF-268 CNS 23.8% | SF-539 CNS 19.3% | UACC-257 melanoma 77.5% | M14 melanoma 15.2% | HCT-15 colon 28%

Cc1[nH]n(C(N)=S)c(=O)c1N=Nc1ccc(F)c(Cl)c1
inactive: K-562 leukemia 95.3% | MALME-3M melanoma 110% | MDA-MB-231 breast 89.1% | RXF 393 renal 131% | SF-268 CNS 92.2% | SF-295 CNS 103% | SF-539 CNS 108% | UACC-257 melanoma 124% | M14 melanoma 100% | HCT-15 colon 104%

COc1ccc(C2=NN(C(=O)c3cc(OC)c(OC)c(OC)c3)C(c3ccc(C#N)cc3)C2)cc1OC (stereo not given)
active: RXF 393 renal -17.2% | SF-295 CNS -3.96% | SF-539 CNS -13.3% | M14 melanoma -6.86%
inactive: K-562 leukemia 20.6% | MALME-3M melanoma 39.5% | MDA-MB-231 breast 18.2% | SF-268 CNS 49.3% | UACC-257 melanoma 69.2% | HCT-15 colon 26.7%

ClC1=C(Cl)C(=C2C(Cl)=C(Cl)C(Cl)=C2Cl)C(Cl)=C1Cl
inactive: K-562 leukemia 87.1% | MALME-3M melanoma 106% | MDA-MB-231 breast 110% | RXF 393 renal 106% | SF-268 CNS 102% | SF-295 CNS 99.2% | SF-539 CNS 104% | UACC-257 melanoma 92.3% | M14 melanoma 102% | HCT-15 colon 106%

COc1c(O)cc2oc3cc(O)c(CC=C(C)C)c(O)c3c(=O)c2c1C/C=C(\C)CCC=C(C)C
active: MDA-MB-231 breast 5.81% | RXF 393 renal -22.5%
inactive: K-562 leukemia 27.2% | MALME-3M melanoma 127% | SF-268 CNS 64.7% | SF-295 CNS 87.2% | SF-539 CNS 93.2% | UACC-257 melanoma 103% | M14 melanoma 52% | HCT-15 colon 73%

COc1ccc(OC)c(NC(=O)c2cc3oc4ccccc4c3cc2O)c1
inactive: K-562 leukemia 86.4% | MALME-3M melanoma 69.7% | MDA-MB-231 breast 100% | RXF 393 renal 143% | SF-268 CNS 87.9% | SF-295 CNS 92% | SF-539 CNS 90.3% | UACC-257 melanoma 92% | M14 melanoma 95.7% | HCT-15 colon 96.7%

O=C(Nc1ccc(Nc2ccncc2)cc1)c1ccc(Nc2ccnc3ccc([N+](=O)[O-])cc23)cc1[N+](=O)[O-]
inactive: K-562 leukemia 107% | MDA-MB-231 breast 94.9% | RXF 393 renal 35.9% | SF-295 CNS 19.4% | SF-539 CNS 53.3% | UACC-257 melanoma 70.9% | M14 melanoma 92.7% | HCT-15 colon 86.7%
active: MALME-3M melanoma -49.8% | SF-268 CNS -11.6%

O=C1NC(=O)/C(=C\c2ccccc2)C2=C1CCCC2
inactive: MALME-3M melanoma 50.6% | MDA-MB-231 breast 92.1% | RXF 393 renal 13.3% | SF-268 CNS 39.4% | SF-295 CNS 88.2% | SF-539 CNS 27.4% | M14 melanoma 36.4% | HCT-15 colon 20.9%
active: K-562 leukemia -37.8% | UACC-257 melanoma -64.6%

CC(C)C/C(=N\NC(=O)c1ccncc1)c1cc(Cl)ccc1O
active: K-562 leukemia 9.61% | UACC-257 melanoma 6.11% | M14 melanoma 2.19%
inactive: MALME-3M melanoma 21.7% | MDA-MB-231 breast 36.3% | RXF 393 renal 40.2% | SF-268 CNS 24.9% | SF-295 CNS 19.2% | SF-539 CNS 12% | HCT-15 colon 23%
